High-throughput results deposited in PubChem BioAssay by several laboratories.
In the library only some 4.8% were active in any assay of this set; here they are far more common.
TIM10 inh: growth inhibitors of TIM10 yeast strain; S. cerevisiae TIM10 strain growth, BacTiter-Glo luminescence, 24 h; inhibition, % at 10 µM; 1.4% of 330,000 active;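 active = inhibition of 40% or more at the single tested concentration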;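 also: wild-type TIM10 isogenic control strain grown at permissive 25 °C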
tim23-1 inh: inhibits growth of tim23-1 mutant yeast | S. cerevisiae tim23-1 growth, BacTiter-Glo luminescence, 24 h | inhibition, % at 20 µM | 1.3% of 330,000 active;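 active = growth inhibition of the mutant yeast at or above 50%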;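 also: temperature-sensitive mutant grown at 25 °C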
NALP1 yeast inh: inhibitors of NALP1 inflammasome in yeast; inhibition, % at 10 µM; AID 2071; 0.61% of 280,000 active; S. cerevisiae NALP1/ASC/caspase-1 growth, X-gal OD620, 72 h; in the data active = inhibition mostly above about 24%, no sharp cut-off; inactive = mostly below about 32%
tim10-1 inh: growth inhibitors of tim10-1 mutant yeast; S. cerevisiae tim10-1 ts strain growth, BacTiter-Glo, 24 h; inhibition, % at 20 µM; 2.2% of 330,000 active;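 active = inhibition of at least 40%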;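 also: mutant grown at 25 °C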
SKKanGAS inh: inhibitors of SKKanGAS S. pyogenes growth in kanamycin (SK-promoter or general growth effect); BacTiter-Glo, 6 h; inhibition, % at 7.5 µM; 1.3% of 300,000 active;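 active = mean replicate score, as percent of positive control median, at least 50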;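 also: strain carries kanamycin resistance gene driven by streptokinase promoter and grows in 40 µg/ml kanamycin; loss of luminescence reflects streptokinase promoter inhibition or plain growth inhibition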
PfHsp90 yeast 2: growth inhibition of yeast expressing Plasmodium Hsp90; inhibition, % at 9.4 µM; S. cerevisiae expressing PfHsp90, BacTiter-Glo ATP, 48 h; yeast lacking PDR1 and PDR3 efflux regulators; 0.32% of 310,000 active; AID 504621;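 active = every replicate shows inhibition above about 80%, whatever the replicate mean, limit read from the data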
Of the large screens only hits and unclear results are named; the others gave an inactive call.

COC(C[C@H]1O[C@H]1[C@@H](O)COCc1ccccc1)OC	none (no result: NALP1 yeast inh)
O=c1c2ccccc2oc2cc(-c3ccc4[nH]ccc4c3)ccc12	SKKanGAS inh 57 (no result: NALP1 yeast inh)
C/C(=N\Nc1c(F)c(F)c(Br)c(F)c1F)c1ccncc1	none
CCOCc1nnc(NC(=O)CSCc2ccccc2)s1	none (no result: PfHsp90 yeast 2)
CCCn1c(SCC(=O)Nc2nnc(CC)s2)nnc1-c1ccncc1	NALP1 yeast inh 30
Cn1c(-c2c(N)n(CCCc3ccccc3)c3nc4ccccc4nc23)nc2ccccc21	NALP1 yeast inh 41, SKKanGAS inh 113 (no result: TIM10 inh, tim23-1 inh, tim10-1 inh)
O=C(CN1CCOCC1)N1CCN(c2ccc([N+](=O)[O-])cc2)CC1	none (no result: SKKanGAS inh)
COc1ccccc1CN1CC(C(=O)NCc2ncccc2C)CCC1=O (stereo not drawn)	SKKanGAS inh 51
CC(CCc1ccccc1)NC(=O)c1ccc(Br)cc1 (stereo not drawn)	PfHsp90 yeast 2 111.6
O=C(Nc1cccc(C(F)(F)F)c1)c1cccnc1N1CCN(c2ccccc2)CC1	SKKanGAS inh 51.2
COc1ccc(-c2nnc(NC(=O)c3ccc(S(=O)(=O)N4CCCc5ccccc54)cc3)o2)cc1	SKKanGAS inh 94
COCCNC(=O)c1onc(CSc2ccccc2F)c1C(=O)O	none
Cc1cccc(C)c1NC(=O)CN(C)CC(=O)Nc1sc2c(c1C(N)=O)CCC2	SKKanGAS inh 50 (no result: NALP1 yeast inh)
COc1ccc(S(=O)(=O)Nc2ccc(O)c3ccccc23)cc1	none
CC1CCN(CCOc2ccc(OCc3ccccc3)cc2)CC1	NALP1 yeast inh 49
CC(C)(C)C1CCC2(CC1)C(C#N)=C(SCC(=O)Nc1ccccc1)NC(=O)C2C#N (stereo not drawn)	SKKanGAS inh 68
Cc1cc(NC(=O)c2ccc3c(c2)OCCO3)ccc1NC(=O)c1cc2ccccc2o1	SKKanGAS inh 53
Fc1ccc(C(CCNCc2ccccn2)c2ccc(Cl)cc2)cc1 (stereo not drawn)	SKKanGAS inh 64
COc1cc2c(cc1OC)C(c1cccc(C)c1)CC(=O)N2 (stereo not drawn)	NALP1 yeast inh 44.5
CCOC(=O)c1sc(N2C(=O)C(O)=C(C(=O)c3ccc(C)o3)C2c2ccc(OC)c(OC)c2)nc1C (stereo not drawn)	none
Cc1ccc(/C=C/C2=Cc3c(sc(NC(=O)CSc4n[nH]c(N)n4)c3C#N)C(C)(C)C2)o1	SKKanGAS inh 55 (no result: PfHsp90 yeast 2)
COC(C/C=C\[C@@H](O)[C@@H](C)OCc1ccccc1)OC	none (no result: NALP1 yeast inh, PfHsp90 yeast 2)
O=C1c2ccccc2C(=O)N1CCCCSc1nnc(-c2ccc(OC(F)F)cc2)o1	none (no result: PfHsp90 yeast 2)
CC1CCN(C(C(=O)Nc2ccc(C(C)C)cc2)c2ccc3c(c2)OCO3)CC1 (stereo not drawn)	NALP1 yeast inh 38
COc1ccccc1C(=O)NNC(=S)NC(=O)c1cc(OC)c(OC)c(OC)c1	SKKanGAS inh 80
CCN(CC(=O)NC(C)(C)C)Cc1nc2c(Br)cc(Br)cc2c(=O)[nH]1	SKKanGAS inh 51
N#CCSc1nccc(/C=C/c2ccccc2)n1	none
CCC1(C)Cc2ccccc2-c2nc(-c3ccccc3)oc(=O)c21 (stereo not drawn)	SKKanGAS inh 54 (no result: PfHsp90 yeast 2)
Clc1ccc(Nc2ncnc3c2cnn3-c2ccccc2)cc1	SKKanGAS inh 81 (no result: NALP1 yeast inh)
CN(c1ccccc1)S(=O)(=O)c1nnc(NC(=O)C2CCCCC2)s1	none
C=CCN(c1ccccc1)S(=O)(=O)c1cccc(C(=O)Nc2nc3ccccc3[nH]2)c1	none
COc1ccc2c(=O)c(-c3ccccc3)coc2c1	none
Cc1ccc(/C(O)=C/C(=O)C(=O)NC23CC4CC(CC(C4)C2)C3)cc1	SKKanGAS inh 54
CCCc1nc(NCc2ccccc2)c(C#N)c2c1CCCC2	SKKanGAS inh 74
C=CCSc1nc(-c2ccc3c(c2)OCO3)cc(C(F)(F)F)c1C#N	none
CC[C@@H]1C=C(C)C[C@H](C)C[C@H](OC)[C@H]2O[C@@](O)(C(=O)C(=O)N3CCCC[C@H]3C(=O)O[C@H](/C(C)=C/[C@@H]3CC[C@@H](O)[C@H](OC)C3)[C@H](C)[C@@H](O)CC1=O)[C@H](C)C[C@@H]2OC	none (no result: TIM10 inh, tim23-1 inh, tim10-1 inh, SKKanGAS inh, PfHsp90 yeast 2)
CCCCNC(=O)c1sc(=S)n2c1[nH]c(=O)c1ccccc12	SKKanGAS inh 54
O=C(Cc1ccc(NC(=O)C2CCN(C(=O)c3ccccc3)CC2)cc1)Nc1ccc(C(=O)N2CCOCC2)cc1	none (no result: TIM10 inh, tim23-1 inh, NALP1 yeast inh, tim10-1 inh, SKKanGAS inh)
Cc1ccc(NC(=O)c2sc(N)nc2-c2ccc([N+](=O)[O-])cc2)c(C)c1	none
Cc1ccsc1C(=O)NNC(=O)c1csc(N2CCOCC2)n1	none (no result: NALP1 yeast inh)
O=C(CCCn1c(=O)oc2ccccc21)N1CCN(c2ccccn2)CC1	none
O=C(/C=C/c1ccc2c(c1)OCO2)c1ccc(F)cc1	none
O=C1/C(=C/c2ccc(N3CCOCC3)o2)SC(=Nc2ccccc2)N1CCc1c[nH]c2ccccc12	PfHsp90 yeast 2 141.7
Cc1ccc(/C(N)=N/OC(=O)Oc2ccccc2)cc1	none
CCOc1cc(/C=N/Nc2cccc(C(=O)O)c2)ccc1OC(=O)c1ccccc1	SKKanGAS inh 50
COc1ccc(/C=C(\NC(=O)c2ccc(Cl)cc2)C(=O)NCCCn2ccnc2)cc1OC	none
COc1ccc(CNC(=O)CCCC2=NS(=O)(=O)c3ccccc3N2)cc1	none
CCn1c(-c2csc3c2CCCC3)n[nH]c1=S	none
CCCCCCCCCc1nc2sc3c(c2c(=O)n1NC(=O)c1ccccc1[N+](=O)[O-])CC(C)(C)OC3	SKKanGAS inh 65
O=C(Nc1ccccc1Sc1ccccc1)c1ccccc1F	SKKanGAS inh 61 (no result: NALP1 yeast inh)
O=C(Nc1cccnc1)Nc1ccc(Br)cc1Cl	none (no result: PfHsp90 yeast 2)
CC(C)CNC(=O)C1(N2C(=O)c3ccccc3C2=O)CCCC1	none (no result: TIM10 inh, tim23-1 inh, NALP1 yeast inh, tim10-1 inh, SKKanGAS inh)
CC1CCN(c2nc(N3CCCCC3)nc(N3CCCCC3)n2)CC1	SKKanGAS inh 56.1
Oc1nc(Nc2ccccc2)sc1/C=C1\C=Nc2ccccc21	SKKanGAS inh 54
c1ccc(NNC2=NCCS2)cc1	none
CC(Oc1ccc(Cl)cc1Cl)C(=O)NCCCN1CCOCC1 (stereo not drawn)	NALP1 yeast inh 41
CSc1ccc(C(=O)NC2CCSc3ccccc32)cc1 (stereo not drawn)	none
CC(C)CN(C(=O)COc1ccc(-c2nnco2)cc1)C1CCS(=O)(=O)C1 (stereo not drawn)	SKKanGAS inh 61.1
CCOc1ccc(NC(=O)COC(=O)c2cc(S(=O)(=O)N3CCCC3)ccc2C)cc1	none (no result: NALP1 yeast inh, SKKanGAS inh)
CCCC1CCC(C2=N/C(=C\c3ccc(OC)c(OC)c3)C(=O)O2)CC1 (stereo not drawn)	none
COc1ccc(C(=O)/C=C/c2ccc(O)cc2)c(O)c1CC=C(C)C	SKKanGAS inh 89
Cc1cccc(N2C(=O)CC(Sc3nnc(C)s3)C2=O)c1 (stereo not drawn)	NALP1 yeast inh 35.3
